Hit rate of the full screen: of about 68,000 compounds, about 2,700 (4%) showed an effect of 50% or more. For the sample, strong results were picked, then their nearest neighbours and some compounds at random.

In this experiment the test system is Plasmodium berghei. In words: Screen against P. berghei liver stage (PbLuc), transformed with Luciferase, at 2uM. Type of experiment: functional, HepG2. The note with it: tested at 2 uM.
Consider `Fc1cccc(F)c1Cn1c(C2CCNCC2)cc2cccnc21`, for which the INHIBITION is reported as 13.17%.

On to `COCC(NC(=O)c1cc(NC(C)=O)ccc1Cl)c1ccccn1` (stereo not drawn), for which the INHIBITION was 29.13%.

As to `CCc1ncc(-c2cn(CCSc3ncn[nH]3)nn2)cn1`, the INHIBITION is reported as -5.87%.

Turning to `Cc1ccc(-c2noc(C3CCN3C(=O)c3cc[nH]n3)n2)s1` (stereo not drawn), the INHIBITION was -24.35%.

In the case of `COc1ccccc1N1CCN(C(=O)c2ccoc2)CC1`, the INHIBITION is on record as -2.44%.

Regarding `CN(CCCOc1ccc(F)cc1)Cc1nc2c(cnn2C)c(=O)[nH]1`, the INHIBITION was -45.72%.

`CN(CCn1cccn1)S(=O)(=O)c1cccc(Cl)c1C#N`: the INHIBITION was -26.2%.

For the compound `O=C(O)c1c(-c2cccnc2)ncc2c1CCN(CC1CCOC1)C2` (stereo not drawn), the INHIBITION is given as 21.13%.

`O=C(Nc1cc(C(F)(F)F)c[nH]c1=O)c1ccco1`: the INHIBITION came to 56.67%.

Consider `O=C(c1ccnnc1)N1CCC2(CCN(c3ccsc3)C2=O)C1` (stereo not drawn), for which the INHIBITION is reported as -12.06%.

`NC(=O)N1CCCC1COC(=O)c1cc(F)ccc1F` (stereo not drawn): the INHIBITION is 61.91%.

For `O=C(c1cccc(S(=O)(=O)NCCc2nccs2)c1)N1CCOCC1`, the INHIBITION is given as 3.58%.

For the compound `COCCCNC(=O)C(C)n1nc(-c2ccco2)cc(N)c1=O` (stereo not drawn), the INHIBITION came out at -1.32%.

As to `O=C(Nc1ccc(Cl)cc1)c1nn(C2CCS(=O)(=O)C2)c2c1CCCC2` (stereo not drawn), the INHIBITION is given as 14.16%.

Turning to `COc1ccc(C)cc1CN1CCN(Cc2nccn2C)C(C)C1` (stereo not drawn), the INHIBITION was 50.61%.

For the compound `CCN(CC)C(=O)[C@@H]1C[C@H](n2cc(-c3cccc(OC)c3)nn2)CN1`, the INHIBITION came out at 36.28%.

Regarding `C1CCC(CO[C@@H]2CC[C@H]3[C@H]2OCCN3CC2CCOCC2)C1`, the INHIBITION was determined as 42.01%.

Turning to `COc1ccc(CN2CC[C@@H]3[C@H]2CCC(=O)N3c2cnn(C)c2)cc1`, the INHIBITION is reported as -41.29%.

With `O=C(NC1CCC1)C1CCC2(CN(C(=O)c3ccco3)C2)O1` (stereo not drawn), the INHIBITION is -160.99%.

As for `COCCOCCC(=O)Nc1c(-c2ccc(F)cc2)ncn1C`, the INHIBITION is 35.68%.

Consider `C1=CCN(c2nc(CC3CC3)nc3c2CCN(C2CCOCC2)CC3)C1`, for which the INHIBITION is on record as -59.35%.

With `CC(C)c1nc(CN2CCc3onc(-c4cccc(F)c4)c3C2)no1`, the INHIBITION was -18.57%.

Take `Cc1cccc(CSc2nnc(C)n2CC(N)=O)c1`: the INHIBITION worked out at 20.41%.

Consider `CCn1nc(C)c(CNC(=O)c2cn(CC3CCCO3)nn2)c1C` (stereo not drawn), for which the INHIBITION was determined as -32.59%.

In the case of `COc1ccc(-c2cc(CN)nc3ccnn23)cc1`, the INHIBITION was -11.81%.

With `CC1(C)[C@@H]2CC=C(CN3CCCn4nc(C(=O)O)cc4C3)[C@H]1C2`, the INHIBITION is recorded as -17.07%.

For the compound `CC(C)N1CCC(CC(=O)NCc2cc(O)ncn2)CC1`, the INHIBITION is on record as 12.17%.

Take `Cc1nc2[nH]cnc(NCCN3CCCC3)c-2n1`: the INHIBITION is recorded as -20.68%.

Consider `Cn1nc2c(cc1=O)CN(CCOc1ccccc1C#N)CC2`, for which the INHIBITION is -45.4%.

In the case of `CN1C[C@@H](N)C[C@H]1C(=O)N1CCC(Cc2ccc(F)cc2)CC1`, the INHIBITION was 29.87%.

For `CCN(CC)CCNC(=O)c1cnc(-c2ccccc2)nc1`, the INHIBITION was -16.21%.

Turning to `O=S(=O)(NCC1(O)CCOCC1)c1c(F)cccc1F`, the INHIBITION was determined as 43.15%.

Take `Cc1ccc(S(=O)(=O)N2CCC(Oc3cccnn3)CC2)c(C)c1`: the INHIBITION stood at 71.06%.

Turning to `Cc1cc2ccccc2n1CCC(=O)NCCS(C)(=O)=O`, the INHIBITION is recorded as -67.22%.

As for `Cc1nc(C)c(C(=O)N2CCc3nnc(C4CCCCN4C)n3CC2)s1` (stereo not drawn), the INHIBITION was 26.44%.

Take `CCCn1nccc1C(=O)N1CCN(C2CCc3ccccc3C2)CC1` (stereo not drawn): the INHIBITION came to 57.85%.

Regarding `O=C1CCC2(CCN(Cc3cscn3)CC2)CN1CC1CCCO1` (stereo not drawn), the INHIBITION is listed as 40.47%.

In the case of `COC(=O)C(CCSC)NC(=O)Cc1c(C)nn(-c2ccccc2)c1C` (stereo not drawn), the INHIBITION was -60.22%.

Turning to `COc1cc(C)nc(N2CCN(C(=O)CCc3ccsc3)CC2)n1`, the INHIBITION is on record as 1.77%.

Consider `CC(C)(C)C(=O)N1CCN(Cn2nccc2-c2cccnc2)CC1`, for which the INHIBITION worked out at 53%.

For the compound `CC(C)CNC(=O)[C@H]1CCS(=O)(=O)[C@@H]2CN(Cc3ccc(Cl)cc3)C[C@H]12`, the INHIBITION stood at 8.13%.

Consider `CCC(C)Oc1cc(C(=O)Nc2nc(C)ns2)ccn1` (stereo not drawn), for which the INHIBITION came out at 52.98%.

Take `COc1cccc2c1ccn2CCNC(C)=O`: the INHIBITION is listed as -7.17%.

In the case of `CCc1cc(CNCc2ccccc2N(C)C2CCN(C)CC2)on1`, the INHIBITION is -19.27%.

Consider `Cc1cnc(N2CC(C(=O)N3CCOCC3)C3(CCOCC3)C2)nc1` (stereo not drawn), for which the INHIBITION worked out at 65.04%.

For the compound `Cc1cc(N(C)C)nc(NC2CCc3nc(C)nn3C2)n1` (stereo not drawn), the INHIBITION came to 13.28%.

Take `Cc1ncncc1-c1ccnc(N(C)C)n1`: the INHIBITION was 22.5%.

On to `Nc1nc2c(c(NCc3nccs3)n1)CCN(CC1CCCC1)CC2`, for which the INHIBITION is -1.29%.

Turning to `Fc1cccc(-c2nnn3c2COC(CNc2ncccn2)C3)c1` (stereo not drawn), the INHIBITION turned out to be 39.47%.

As for `CC(Cc1cn(CCc2nnn[nH]2)nn1)c1ccccc1` (stereo not drawn), the INHIBITION turned out to be 29.41%.

Take `CCc1nc(CN2CCCN(C(=O)c3ccco3)CC2)cs1`: the INHIBITION was 70.27%.

`Cc1cc(C)n(C2CN(Cc3noc(-c4ccccc4)n3)C2)n1`: the INHIBITION came to 1.34%.

Regarding `CN1CCN(C(=O)C2CCCN(c3cccnn3)C2)CC1` (stereo not drawn), the INHIBITION was 59.49%.

Source of the values: ChEMBL document CHEMBL4513216, “Probing the Open Global Health Chemical Diversity Library for Multistage-Active Starting Points for Next-Generation Antimalarials” (ACS Infect Dis, 2020).
